Test in all cases: odor-evoked OSN spike response (post minus pre-stimulus); higher = stronger neuronal excitation
What all share (conditions): odor dilution: 10^-4

The subject of assay [1] is Drosophila ezoana antennal basiconic sensillum ab1. An outline of the steps: (§1)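 Recordings came from antennal basiconic sensilla of restrained adult flies, taking up to 3 sensilla per fly, with a tungsten electrode placed at the sensillum base. Each odorant was diluted to 10^−4 in mineral oil or DMSO, and 10 µl was loaded onto filter paper. A 500 ms air pulse carried it into a charcoal-filtered, humidified air stream flowing at 1.5 l min^−1. The value reported is the change in spike frequency from a 1-second window before the stimulus to a 1-second window after it, counted in Auto Spike software and averaged across replicate sensilla.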

In assay [2] the test system is Drosophila ezoana antennal basiconic sensillum ab3. An outline of the steps: as §1
The subject of assay [3] is Drosophila virilis antennal basiconic sensillum AB2. The procedure, abridged: as §1

Each structure is given as a SMILES string. ± gives the standard deviation of the averaged measurements.

For `CC(C)=O` [acetone], the “odor-evoked OSN spike response” value in assay [1] amounted to 67.1 ± 24 spikes/s; in assay [2], 63.3 ± 28 spikes/s; in assay [3], 53.7 ± 24 spikes/s.

The values above are taken from the supplement of paper PMC10477191.
